Assay results: PubChem BioAssay (NCATS)
Values joined by “and” are separate entries in the source; they are usually repeats but may differ in a detail not shown here. Equal values may be shown once. A number with no mark means an inactive call. Inconclusive results are not listed. Where a call stands in place of a potency, no number is given. Active and inactive are the calls of the source. Unless noted, calls come from the whole dose curve; as a rule, active = well fitted curve in the direction sought with a large enough effect; inconclusive = small, poorly fitted or top-dose-only effect, or another doubt; inactive = no such curve, though single readings can be large; an effect the other way counts as inactive or inconclusive.

How the values were obtained:
[1] = target: Mitogen-activated protein kinase 10 (Mus musculus) (UniProt Q61831); assay: JNK3 AlphaScreen Assay (AID 530; active = well fitted curve in either direction with a large enough effect, not every such curve was filed as active;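 note: kinase came from lysate of stimulated human HepG2 cells; signal reports phosphorylation of biotinylated GST-cJun 1-79 at Ser73 with 10 µM ATP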); conditions: JNK3 lysate, c-Jun phosphorylation; series mostly up to 57.1 µM
How it was run: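 Compound titrations were preincubated 15 minutes at room temperature with substrate, antibody and pre-activated JNK3-containing HepG2 lysate. Reactions were started with 10 uM ATP and stopped with EDTA-containing bead buffer for AlphaScreen detection.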

[2] = Cell Viability - HUV-EC-C (AID 542); conditions: HUV-EC-C endothelial cell viability, qHTS; series mostly up to 92.2 µM;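 note: cells exposed to compound for 40 hours; nearly all actives have a fitted effect of over 35% in size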
How it was run: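 qHTS cytotoxicity: HUV-EC-C, 1000 cells/well, 5 hr settle, compound 40 hr 37 °C, CellTiter-Glo, luminescence. AC50 via Hill equation.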

[3] = Cell Viability - Mesenchymal (AID 546); conditions: mesenchymal cells viability, qHTS; series mostly up to 91.7 µM;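 note: cells exposed to compound for 40 hours before reading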
How it was run: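 AC50 values reflect the drop in intracellular ATP in a human kidney mesenchymal line derived from normal glomeruli. Treatment lasts 40 hr at 37 °C in complete medium, and the signal comes from CellTiter-Glo luminescence.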

[4] = Cellular Toxicity (caspase-3) HepG2 (AID 654); conditions: HepG2 caspase-3 activation, luminescence, 0% = DMSO only, 100% = tamoxifen; series mostly up to 92.2 µM;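 note: cells exposed to compound for 16 hours before reading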
How it was run: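 Cells plated 5 hr at 37 °C, compound added, incubated 16 hr at 37 °C. Caspase-Glo 3/7 reagent followed, 20 min at room temperature, then luminescence read. Activation scored as signal increase; AC50 from Hill fit.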

[5] = Cellular Toxicity (caspase-3) Jurkat (AID 655); conditions: Jurkat caspase-3 activation, luminescence; caspase-3 activation: at 92.2 µM (top of the series), DMSO = 0%, tamoxifen = 100%;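 note: cells exposed to compound for 16 h at 37 °C before reading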
How it was run: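 5000 Jurkat cells/well; compound 16 hr, 37 °C; Caspase-Glo 3/7 added, 20 min RT; luminescence read. Norm: DMSO = 0%, tamoxifen 100 uM = 100%. AC50, Hill model.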

[6] = Cellular Toxicity (caspase-3) BJ (AID 658); conditions: BJ fibroblasts, luminescence, normalized: DMSO 0%, staurosporine 100%; series mostly up to 91.7 µM
How it was run: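 Readout: Caspase-Glo 3/7 luminescence increase in BJ cells after 16 hr treatment at 37 °C. Staurosporine and tamoxifen served as positive controls; AC50 values came from Hill modelling of data normalized to DMSO and 10 uM staurosporine.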

[7] = Cellular Toxicity (caspase-3) SK-N-SH (AID 661); conditions: SK-N-SH caspase-3 activation, qHTS; series mostly up to 91.7 µM
How it was run: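 Human neuroblastoma SK-N-SH, 1500 cells/well, 5 hr pre-incubation, then compound 16 hr, 37 °C. Caspase-Glo 3/7 reagent, 1 hr RT, luminescence. Norm. to DMSO/10 uM staurosporine; Hill-fit AC50.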

[8] = Cellular Toxicity (caspase-3) H-4-II-E (AID 663); conditions: H-4-II-E rat hepatoma; Potency: caspase-3 activation; series mostly up to 92.2 µM;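 note: cells exposed to compound for 16 hr before readout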
How it was run: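 Apoptosis induction is scored as increased luminescence from caspase 3/7 substrate cleavage in rat hepatoma H-4-II-E cells exposed to compound for 16 hr. Activity is scaled between DMSO and 100 uM tamoxifen.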

[9] = Cellular Toxicity (caspase-3) Hek293 (AID 664); conditions: HEK293 caspase-3 activation, DMSO = 0%, 100 µM tamoxifen = 100%; at 92.2 µM (top of the series);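 note: cells exposed to compound for 16 h at 37 °C before readout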
How it was run: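 Cells plated, 5 hr at 37 °C; compounds added; 16 hr at 37 °C; Caspase-Glo 3/7 reagent, 20 min RT; luminescence read. Activation expressed relative to DMSO and 100 uM tamoxifen, AC50 by Hill model.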

[10] = Cellular Toxicity (caspase-3) N2a (AID 665); conditions: N2a cells, luminescence, normalized: DMSO 0%, 10 µM staurosporine 100%; series mostly up to 92.2 µM;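 note: compound exposure lasted 16 h at 37 °C before readout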
How it was run: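 N2a cells, 1500/well, 5 h settle at 37 °C; cpd 16 h, 37 °C; Caspase-Glo 3/7, 1 h RT; luminescence. Norm: DMSO = 0, 10 uM staurosporine = 100%. AC50, Hill fit.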

[11] = Cellular Toxicity (caspase-3) Renal Proximal Tubule (AID 667); conditions: renal proximal tubule cells; series mostly up to 91.7 µM;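 note: cells exposed to compound for 16 hours at 37 °C before detection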
How it was run: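 AC50 derived by standard Hill fit of concentration-response data, normalized between DMSO basal and 10 uM staurosporine as 100% stimulation. Cells: primary rat kidney proximal tubule, 16 h treatment at 37 °C.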

[12] = MultiTox-Fluor Cytotoxicity Assay - LYMP1-003 - Dead Cells (AID 961); conditions: LYMP1-003 lymphoblastoid cells, dead-cell protease fluorescence; series mostly up to 92.2 µM; note: nearly all actives have a fitted effect of over 70% in size; note: potency is the fitted concentration of half-maximal effect
How it was run: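 LYMP1-003 human lymphoblastoid cells (2500/well) exposed to compound 16 h at 37 C in complete medium; dead-cell protease read with bis-AAF-R110 fluorescence (Ex/Em 485/520) after 60 min at room temperature. Normalized to DMSO and 15 uM tetraoctylammonium bromide; AC50 from Hill fit.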

[13] = MultiTox-Fluor Cytotoxicity Assay - LYMP1-003 - Live Cells (AID 962); conditions: LYMP1-003 lymphoblastoid cells, MultiTox-Fluor live-cell protease fluorescence; series mostly up to 92.2 µM;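 note: cytotoxic hits lower the live-cell protease signal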
How it was run: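 qHTS, 1536-well; 2500 cells/well LYMP1-003; 5 hr 37 C settle; cpd 16 hr 37 C; MultiTox-Fluor reagent 60 min RT; live-cell protease fluor. 405/510; Hill-fit AC50; tetraoctylammonium bromide pos. ctrl.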

[14] = Cell Viability - LYMP2-013 (AID 970); conditions: LYMP2-013 lymphoblastoid cells viability; series mostly up to 92.2 µM;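 note: cells exposed to compound for 24 h at 37 °C; nearly all actives have a fitted effect of over 55% in size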; note: potency is the fitted concentration of half-maximal effect
How it was run: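 qHTS; 2500 lymphoblastoid cells/well; 5 hr 37 C settle; cpd 24 hr 37 C; CellTiter-Glo, 30 min RT; luminescence. AC50 = Hill fit.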

[15] = target: Peroxisome proliferator-activated receptor gamma (Homo sapiens) (UniProt P37231); assay: qHTS assay for small molecule agonists of peroxisome proliferator-activated receptor gamma signaling (AID 588536; active = well fitted curve in the direction sought with a large enough effect in the signal ratio, with a control signal flat, not every such curve was filed as active; the % refers to the signal ratio); conditions: HEK293 PPARg-UAS-bla, beta-lactamase ratio, 16 h, percent of rosiglitazone response, DMSO as zero; series mostly up to 76.7 µM
Sequence of Peroxisome proliferator-activated receptor gamma (Homo sapiens) (P37231 whole entry, looked up): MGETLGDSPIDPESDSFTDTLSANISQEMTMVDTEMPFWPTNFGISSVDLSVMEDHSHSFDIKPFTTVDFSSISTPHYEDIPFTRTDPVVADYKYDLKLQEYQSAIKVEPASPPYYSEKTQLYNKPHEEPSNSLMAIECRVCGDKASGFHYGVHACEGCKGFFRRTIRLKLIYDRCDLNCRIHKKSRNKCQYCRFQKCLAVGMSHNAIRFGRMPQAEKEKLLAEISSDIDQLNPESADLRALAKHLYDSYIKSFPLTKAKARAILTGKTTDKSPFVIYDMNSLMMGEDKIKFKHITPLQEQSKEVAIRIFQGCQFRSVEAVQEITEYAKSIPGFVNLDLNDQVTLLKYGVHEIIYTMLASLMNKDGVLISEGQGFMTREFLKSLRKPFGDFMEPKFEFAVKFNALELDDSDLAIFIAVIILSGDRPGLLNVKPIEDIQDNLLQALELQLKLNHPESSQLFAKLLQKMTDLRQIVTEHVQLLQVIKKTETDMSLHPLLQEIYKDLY
How it was run: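 GeneBLAzer PPAR-gamma-UAS-bla HEK293 cells in 1% charcoal/dextran-treated FBS medium were treated 16 h at 37 C with compounds. Beta-lactamase activity was read by CCF4 ratio (460/530 nm). Response was normalized to 2 uM rosiglitazone (100%) and DMSO, then Hill-fitted for EC50 and efficacy.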

[16] = qHTS assay for environmental chemicals that activate the Aryl hydrocarbon Receptor (AhR) signaling pathway (AID 651777); conditions: 1A2-DRE human hepatoma cells, luciferase, 24 h; activation: hits give high values; note: nearly all actives have a fitted effect of over 15% in size
How it was run: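 Following a 24 hr incubation with test chemicals at 37 C and 5% CO2, 1A2-DRE human hepatoma cells received One-Glo reagent; after 30 min at room temperature, luciferase output reflected CYP1A2 induction via AhR.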

[17] = qHTS assay for cell viability of HEK293 cells (AID 743288); conditions: ATP luminescence (CellTiter-Glo), 18 h, hits give low values; note: nearly all actives have a fitted effect of over 50% in size
How it was run: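 HEK293 parental, 2,000 cells/well; ≥5 h pre-incubation 37 C; pintool compound addition; 18 h, 37 C; CellTiter-Glo 30 min RT; luminescence read.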

[18] = qHTS assay for cell viability of the p53RE-bla HCT-116 cell line (AID 743292); conditions: p53RE-bla HCT-116 viability, ATP luminescence, 16 h; series mostly up to 95 µM; note: nearly all actives have a fitted effect of over 55% in size
How it was run: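 After plating at 4,000 cells per well and a 5 h rest at 37 C, HCT-116 cells carrying p53RE-bla received test chemicals in DMSO. Sixteen hours later at 37 C, CellTiter-Glo was added and luminescence recorded following 30 min at room temperature.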

[19] = target: Nuclear receptor subfamily 1 group I member 2 (Rattus norvegicus) (UniProt Q9R1A7); assay: qHTS assay for small molecule activators of the rat pregnane X receptor (rPXR) signaling pathway (AID 651751; call rule not given here); conditions: rPXR reporter cells, luciferase (One-Glo), 24 h
Sequence of Nuclear receptor subfamily 1 group I member 2 (Rattus norvegicus) (Q9R1A7 whole entry, looked up): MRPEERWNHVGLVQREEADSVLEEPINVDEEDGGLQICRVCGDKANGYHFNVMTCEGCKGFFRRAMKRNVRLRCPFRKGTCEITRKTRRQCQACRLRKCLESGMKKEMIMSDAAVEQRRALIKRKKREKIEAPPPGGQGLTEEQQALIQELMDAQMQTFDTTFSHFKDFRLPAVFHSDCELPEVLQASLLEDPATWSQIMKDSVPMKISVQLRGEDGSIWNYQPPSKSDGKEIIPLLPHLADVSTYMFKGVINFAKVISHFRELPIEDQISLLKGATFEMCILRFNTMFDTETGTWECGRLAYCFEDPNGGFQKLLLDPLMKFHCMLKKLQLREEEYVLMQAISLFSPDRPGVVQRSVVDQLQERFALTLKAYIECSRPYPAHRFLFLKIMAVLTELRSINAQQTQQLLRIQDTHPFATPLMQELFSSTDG

[20] = Cell Viability - MRC5 (AID 434; calls by dose curve;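 note: potency is the fitted concentration of half-maximal effect; cells exposed to compound for 40 hours at 37 °C; potency reflects cytotoxicity seen as loss of intracellular ATP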); conditions: MRC5 lung fibroblast viability, qHTS
How it was run: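 qHTS cytotoxicity in human lung fibroblast MRC5 cells; 40 hr treatment, 37 °C; cellular ATP by luciferase luminescence; DMSO = 0%, 100 uM tamoxifen = 100% inhibition; Hill-fit AC50.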

| Structure (SMILES) | Potency [1] | Potency [2] | Potency [3] | outcome [4] | caspase-3 activation [5] | outcome [6] | Potency [7] | Potency [8] | caspase-3 activation [9] | outcome [10] | outcome [11] | Potency [12] | outcome [13] | Potency [14] | outcome [15] | activation [16] | max response [17] | Potency [18] | max response [19] | Potency [20] |
| --- | --- | --- | --- | --- | --- | --- | --- | --- | --- | --- | --- | --- | --- | --- | --- | --- | --- | --- | --- | --- |
| OCCBr | inactive | inactive | inactive | inactive | -0.73% | inactive | inactive | inactive | 0.017% | inactive | inactive | inactive | inactive | inactive | inactive | -0.283% | 5.14% | inactive | -0.978% |  |
| O=[N+]([O-])c1ccccc1-c1ccccc1 | inactive | inactive | inactive | inactive | 0.923% | inactive | inactive | inactive | -1.39% | inactive |  |  | inactive | inactive | inactive | -0.891% | 0.829% | inactive | 0.722% |  |
| COc1ccc(C=O)cc1 |  | inactive |  | inactive | -0.692% | inactive | inactive | inactive | 1.65% | inactive | inactive | inactive | inactive | inactive | inactive | 0.954% | -1.3% | inactive | 2.55% | > 92 µM |
| O=[N+]([O-])c1ccc(Cl)cc1 |  | inactive |  | inactive | 1.25% | inactive | inactive | inactive | -0.181% |  | inactive | inactive | inactive | inactive |  | -0.207% and 4.63% | 7.34% and -5.17% | inactive | 5.34% and 1.87% | > 92 µM |
| CCSC(=O)N1CCCCCC1 |  | inactive | inactive |  | 0.302% | inactive | inactive |  | 2.55% | inactive | inactive | inactive | inactive | inactive | inactive | -0.667% and 0.714% | 2.92% and -12.6% | inactive | -3.47% and 3.01% |  |
| O=[N+]([O-])c1cccc(O)c1 | inactive | inactive | inactive |  | 1.08% | inactive | inactive | inactive | 0.974% |  | inactive | inactive |  | inactive | inactive | 1.58% | -8.12% | inactive | 6% | > 92 µM |
| S=C1NCCN1 |  | inactive | inactive | inactive | 0.9% | inactive | inactive | inactive | -0.864% | inactive | inactive | inactive |  | inactive | inactive | 4.55% and -3.06% | 4.6% and 3.06% | inactive | 6.01% and -10.7% |  |
| OCCOCCO |  | inactive |  | inactive | -0.825% | inactive |  | inactive | 3.16% |  | inactive | inactive | inactive | inactive | inactive | -0.842% | 1.68% | inactive | 3.46% | > 92 µM |
| CN(C)C(=O)Cl |  | inactive | inactive | inactive | -1.4% |  |  |  |  | inactive | inactive | inactive | inactive | inactive | inactive | -0.443% | 4.48% | inactive | -2.26% | > 92 µM |
| Cc1ccc(N)c(N)c1 | inactive | inactive | inactive | inactive |  | inactive | inactive | inactive |  |  | inactive | 15.8 µM (active) |  | 39.8 µM (active) |  |  | -20.1% | inactive |  | > 92 µM |
| CC(C)(OOC(C)(C)c1ccccc1)c1ccccc1 |  | inactive | inactive | inactive |  | inactive | inactive | inactive | 4.99% | inactive | inactive | inactive | inactive | inactive | inactive | -0.821% and 0.322% | -10.5% and -9.14% |  | -3.9% and 4.2% | > 92 µM |
| CCCBr | inactive | inactive | inactive |  | 0.185% | inactive |  | inactive | 2.6% | inactive | inactive |  | inactive | inactive | inactive | 0.665% |  | inactive | -1.34% |  |
| O=S(=O)(Cl)c1ccccc1 | inactive | inactive |  | inactive | 0.656% | inactive | inactive | inactive | -0.803% | inactive | inactive | inactive | inactive | inactive | inactive | 0.182% and 1.5% | 1.81% and -4.13% | inactive | -0.19% and -2.18% | > 92 µM |
